Measured values: PubChem BioAssay (NCATS)
Records with an inconclusive call do not appear. Active and inactive are the calls of the source. Unless noted, the call rests on the fitted dose curve; in most records, active means well fitted curve in the direction sought with a large enough effect; inconclusive means small, poorly fitted or top-dose-only effect, or another doubt; inactive means no such curve, though single readings can be large; an effect the other way counts as inactive or inconclusive.

What was measured:
[1] = AP1 Signaling Pathway (AID 357; active means well fitted curve in either direction with a large enough effect, not every such curve was filed as active;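 further: ME-180 reporter cells stimulated with EGF at its EC50 level; on the % scale 0 is the no-effect control and ±100 the full control effect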); settings: ME-180 AP-1-bla reporter, EGF-induced, beta-lactamase ratio, 5 h; at 7.69 µM (top of the series) unless noted
Summary of the method: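 Read-out was the 460nm/530nm emission ratio (excitation 405nm) after CCF4 loading for 2.5 hours at room temperature. Cells carried an AP-1-driven beta-lactamase reporter, were stimulated with EC50 EGF plus compound for 5 hours, and AC50 values came from titrations.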

[2] = target: Cytochrome P450 1A2 (Homo sapiens) (UniProt P05177); assay: p450-cyp1a2 (AID 410; calls by dose curve;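 further: -100% = full effect of reference inhibitor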)
Summary of the method: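 O-Demethylation of luciferin 6' methyl ether by human CYP1A2 is monitored as luciferase luminescence. Substrate sits at Km (100uM); enzyme is 20nM. Values are scaled to 57 uM furafylline as maximal inhibition.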

[3] = target: Glucocorticoid receptor (Homo sapiens) (UniProt P04150); assay: GR-GFP Redistribution (AID 450;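 active means compounds whose dose series gives a full or clear partial fitted curve of increased nuclear translocation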; further: potency means the concentration at half of the fitted maximal effect); settings: U2OS GR-GFP nuclear translocation, laser cytometry, 2 h
[4] = target: Glucocorticoid receptor (Homo sapiens) (UniProt P04150); assay: GR-EFC Redistribution (AID 451; calls by dose curve; further: potency means the concentration at half of the fitted maximal effect); settings: CHO-K1 GR-EFC translocation, beta-gal luminescence, 2 h
Summary of the method: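 CHO-K1 cells stably expressing nuclear-localized β-gal enzyme acceptor and GR fused C-terminally to the enzyme donor fragment; ligand-driven nuclear translocation restores β-gal by complementation. Compounds titrated up to 46 uM final, 2 h at 37 °C; luminescence read.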

[5] = target: Mitogen-activated protein kinase 10 (Mus musculus) (UniProt Q61831); assay: JNK3 AlphaScreen Assay (AID 530; active means well fitted curve in either direction with a large enough effect, not every such curve was filed as active;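 further: kinase came from lysate of stimulated human HepG2 cells; signal reports phosphorylation of biotinylated GST-cJun 1-79 at Ser73 with 10 µM ATP; on the % scale 0 is the no-effect control and ±100 the full control effect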)
Summary of the method: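 Phosphorylation of biotinylated GST-cJun(1-79) at Ser73 is measured by AlphaScreen proximity luminescence. Enzyme is JNK3 in HepG2 lysates activated with interleukin-1beta and tumor necrosis factor alpha; ATP is 10 uM final.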

[6] = target: 3',5'-cyclic-AMP phosphodiesterase 4B (Homo sapiens) (UniProt Q07343); assay: qHTS Assay for Inhibitors of PDE-IV (AID 607; active means well fitted activation curve with a large enough effect in the main read-out, with a control signal flat, not every such curve was filed as active; further: % of control where 0% means no effect)
Summary of the method: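 Cell-based read-out of cAMP via a modified cyclic nucleotide-gated channel and membrane potential dye (535/590 nm) in HEK293 cells expressing PDE4 endogenously. Compounds tested up to 22.9 uM final; 100 uM RO 20-1724 reference.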

[7] = target: Guanine nucleotide-binding protein G(i) subunit alpha-1 (Homo sapiens) (UniProt P63096); assay: qHTS Assay for Inhibitors of RGS12 GoLoco Motif Activity (Green Fluorophore) (AID 879);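 further: 0% = labeled peptide with Gαi1 and full inhibition = labeled peptide alone without protein; negative values mean loss of peptide binding seen as reduced polarization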
Summary of the method: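 A drop in FITC polarization marked displacement of the FITC-tagged RGS12 GoLoco peptide (10 nM) from Gαi1 (50 nM). Compounds were incubated 10 min at room temperature in Tris pH 7.5 buffer containing 150 mM NaCl, 0.1 mM GDP and 0.05% NP40; unlabeled peptide titration served as control.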

[8] = qHTS Assay for Identification of Small Molecule Agonists for Hypoxia Response Element Signaling Pathway (AID 914; active means well fitted activation curve with a large enough effect in the signal ratio, with a control signal flat, not every such curve was filed as active; the % refers to the signal ratio; further: % of control where 0% means no effect); settings: ME-180 (cervical carcinoma) HRE-bla reporter, beta-lactamase ratio, CoCl2, 17 h; activation: hits give high values
Summary of the method: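 A beta-lactamase reporter under hypoxia response element control in ME-180 cells served as the system. Compound titrations plus EC50 CoCl2 ran 17 h at 37 degrees Celsius; AC50 values were fitted from %Activity.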

[9] = qHTS Assay for Identification of Small Molecule Agonists for Thrombopoietin (TPO) Signaling Pathway (AID 917); further: on the % scale 0 is the no-effect control and ±100 the full control effect
Summary of the method: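 Human TPO receptor–transfected Ba/F3 cells (murine, IL-3-dependent) in IL-3-deficient medium; compounds plus TPO at EC50, 26 pM final; 24 hrs, 37 C; GpIIb-luciferase luminescence after 10 min RT detection.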

[10] = target: Muscarinic acetylcholine receptor M1 (Rattus norvegicus) (UniProt P08482); assay: qHTS Assay for Antagonists of Acetylcholine Muscarinic M1 Receptor: Measurement of IP-One Response (AID 944); further: nearly all actives have a fitted effect of over 75% in size
Summary of the method: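 Antagonist mode with rat M1 receptor transfected into CHO cells. Compound is added first for 10 min, carbachol at its EC80 follows for 30 min, and lysis reagents then allow TR-FRET detection of accumulated IP1.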

[11] = target: Pyruvate kinase (Leishmania mexicana) (UniProt Q27686); assay: qHTS Validation Assay for Inhibitors of Leishmania Mexicana Pyruvate Kinase (AID 945);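 further: 0% = DMSO only neutral control wells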
Summary of the method: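 Compounds are tested as eight-point concentration series. Reactions contain 0.2 nM LmPYK E451W, 0.5 mM PEP, 0.1 mM ADP, 7 mM MgCl2 and 50 mM KCl at pH 7.2, run 1 h at room temperature, then read by PKLight luminescence.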

[12] = target: Pyruvate kinase PKM (Homo sapiens) (UniProt P14618); assay: qHTS Assay for Activators of Human Muscle Pyruvate Kinase (AID 954; active means well fitted curve in the direction sought with a large enough effect, not every such curve was filed as active;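 further: 0% = uninhibited enzyme and -100% = no enzyme or full thiadiazolimine inhibition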)
Summary of the method: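 ATP production by PKM2 detected via luciferase luminescence after 1 h room-temperature reaction (0.1 nM enzyme, PEP at Km 0.5 mM, ADP 0.1 mM, pH 7.2 imidazole buffer). Inhibition scaled to no-enzyme control; activation referenced to 0.3 nM enzyme wells.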

[13] = target: Alpha-galactosidase A (Homo sapiens) (UniProt P06280); assay: Counterscreen for Glucocerebrosidase Inhibitors: qHTS Assay for Human alpha-Galactosidase at pH 4.5 (AID 992); further: 0% is about no effect
Summary of the method: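 Fluorogenic 1536-well qHTS at pH 4.5 (citrate, Tween-20): 2 nM enzyme, 80 uM 4-MU-alpha-galactoside, 20 min room temperature, NaOH/glycine stop. Titration 0.7 nM to 77 uM, data normalized to no-enzyme and full-activity controls, Hill-fitted AC50.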

[14] = target: alpha-glucosidase (Oryza sativa, rice) (UniProt Q653V4); assay: Counterscreen for Glucocerebrosidase Inhibitors: qHTS Assay for Rice alpha-Glucosidase at pH 5.0 (AID 997);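 further: 0% = full activity with enzyme and -100% = basal without enzyme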
Summary of the method: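 Endpoint fluorogenic assay at pH 5.0: compounds (0.7 nM to 77 uM) titrated against 4 nM rice enzyme and 400 uM 4-MU-alpha-glucoside for 20 min at room temperature; NaOH/glycine stop, read ex 365/em 440 nm, Hill-fitted AC50.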

[15] = target: DNA repair nuclease/redox regulator APEX1 (Homo sapiens) (UniProt P27695); assay: qHTS Validation Assay for Inhibitors of the Human Apurinic/apyrimidinic Endonuclease 1 (APE1) (AID 1705;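 further: TAMRA fluorescence gain over two minutes as APE1 cuts a quenched THF abasic duplex; on the % scale 0 is the no-effect control and ±100 the full control effect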)
Summary of the method: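 Substrate: 50 nM final fluorophore/quencher THF-abasic duplex. Enzyme preincubated with compounds 15 min, RT. Progress derived from fluorescence difference, third minus first kinetic read.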

[16] = Counterscreen for APE1 Inhibitors: Fluorescent Dye Displacement Validation Assay (AID 1707);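 further: plate controls were ThO with dsDNA and no compound for no effect and ThO without dsDNA for full effect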
Summary of the method: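 Counterscreen flags promiscuous DNA binders: compounds displacing ThO from duplex DNA (abasic THF site, 50 nM) reduce 540 nm emission (480 nm excitation). ThO 250 nM final; Tris-HCl pH 7.5 with NaCl, MgCl2 and Tween-20.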

[17] = qHTS for differential inhibitors of proliferation of Plasmodium falciparum line 7G8 (AID 1815);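 further: parasite growth measured after three days of incubation; plate controls were vehicle wells for no effect and reference inhibitor wells for full effect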
[18] = qHTS for differential inhibitors of proliferation of Plasmodium falciparum line GB4 (AID 1816); settings: Potency: Plasmodium falciparum GB4 proliferation inhibition;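 further: parasite growth measured after 72 h incubation; 0% = vehicle DMSO and -100% = reference inhibitor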
[19] = qHTS for differential inhibitors of proliferation of Plasmodium falciparum line 3D7 (AID 1876);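 further: parasite growth measured after three days of culture; 0% = vehicle wells and -100% = reference inhibitor wells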
[20] = qHTS for differential inhibitors of proliferation of Plasmodium falciparum line D10 (AID 1877);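 further: parasites grown with compound for 72 h before DNA staining; plate controls were vehicle wells for no effect and reference inhibitor wells for full effect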
[21] = qHTS for differential inhibitors of proliferation of Plasmodium falciparum line Dd2 (AID 1882); settings: Potency: Plasmodium falciparum Dd2 proliferation inhibition;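 further: plate controls were DMSO vehicle for no effect and 0.29 µM artemisinin for full effect; nearly all actives have a fitted effect of over 65% in size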
Summary of the method: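 SYBR Green DNA fluorescence (ex 485, em 535 nm) after overnight lysis quantifies parasite growth; compound exposure lasted 72 h at 37 C on infected red cells at 2.5% hematocrit, 0.3% parasitemia (final). Artemisinin 0.29 uM and vehicle wells define normalization.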

[22] = qHTS for differential inhibitors of proliferation of Plasmodium falciparum line W2 (AID 1883); settings: Potency: Plasmodium falciparum W2 proliferation inhibition;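 further: parasites grown with compound for 72 h before lysis and staining; 0% = vehicle wells and -100% = control inhibitor wells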
[23] = qHTS for differential inhibitors of proliferation of Plasmodium falciparum line HB3 (AID 1886); settings: Potency: Plasmodium falciparum HB3 proliferation inhibition;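 further: parasites grown with compound for 72 h before SYBR Green readout; plate controls were vehicle for no effect and reference inhibitor for full effect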
[24] = qHTS Assay for Modulators of Human Peripheral Myelin Protein 22 (PMP22) Expression/Activity (AID 1967; active means well fitted curve in the direction sought with a large enough effect in the signal ratio; the % refers to the signal ratio;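 further: 0% = untreated cells and 100% end not stated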)
Summary of the method: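 Engineered MSC80 cells, Pmp22-promoter green and EF-alpha red luciferase reporters; 24h compound treatment at 37 °C. Concentration-response fits on green, red and ratio signals, each overlap-corrected, with %Activity normalized to untreated wells.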

[25] = target: Ferritin light chain (Equus caballus) (UniProt P02791); assay: qHTS Validation Assay for Identification of Novel General Anesthetics (AID 2323); further: on the % scale 0 is the no-effect control and ±100 the full control effect
Summary of the method: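 Normalized fluorescence response, scaled between free 1-AMA and 1-AMA/apoferritin complex, fitted to a four-parameter Hill equation for concentration-effect values. Binding mix: 10 uM horse-spleen apoferritin, 50% saturated 1-AMA in PBS; read 380/535 nm after 10 min.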

[26] = target: ATP-dependent DNA helicase Q1 (Homo sapiens) (UniProt P46063); assay: qHTS Validation Assay for Inhibitors of RecQ-Like Dna Helicase 1 (RECQ1) (AID 2353);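 further: plate controls were DMSO vehicle for no effect and enzyme-free control for full effect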
Summary of the method: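 RECQ1T1 50 nM; forked duplex (20 bp + 30-nt ss tails) 200 nM, ATP 2 mM final; pH 8.0, 2 mM MgCl2, 2.5 ug/ml poly(dI-dC); 15 min compound preincubation; discontinuous kinetic read over 2 h at RT.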

[27] = target: RecQ-like DNA helicase BLM (Homo sapiens) (UniProt P54132); assay: qHTS Validation Assay for Inhibitors of Bloom's syndrome helicase (BLM) (AID 2364);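 further: plate controls were DMSO vehicle for no effect and enzyme-free control for full effect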
Summary of the method: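 BLM 50 nM in 25 mM Tris-HCl pH 8.0, 5 mM NaCl, 2 mM MgCl2, 1 mM DTT, 0.01% Tween-20, 2.5 ug/ml poly(dI-dC); 15 min cpd preinc, RT. Start: 200 nM forked DNA + 2 mM ATP (final). TAMRA read, 2 reads 2 h apart.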

[28] = Validation screen for small molecules that induce DNA re-replication in MCF 10A normal breast cells (AID 463097); further: 0% is about no effect; nearly all actives have a fitted effect of over 60% in size
Summary of the method: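 Following 48 hr compound incubation (37 C, 5% CO2), MCF 10A cells receive Hoechst for 40 min at 37 C. Nuclei are then scanned (excitation 405 nm, emission 500-530 nm) for total fluorescence intensity.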

[29] = Quantitative high throughput screen for delayed death inhibitors of the malarial parasite plastid, 96 hour incubation (AID 488745);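 further: luciferase-expressing P. falciparum in erythrocytes at 2% hematocrit and 0.1% parasitemia; on the % scale 0 is the no-effect control and ±100 the full control effect; nearly all actives have a fitted effect of over 70% in size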
Summary of the method: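 Readout is firefly luciferase luminescence from an integrated reporter in P. falciparum; lower signal marks inhibited growth. Cultures at 2% hematocrit and 0.1% parasitemia were treated with compound across two generations (96 h, 37 C, 5% CO2).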

[30] = target: M-phase phosphoprotein 8 (Homo sapiens) (UniProt Q99549); assay: qHTS Validation Assay for Inhibitors for MPP8 Chromodomain Interactions with Methylated Histone Tails (AID 488949);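 further: 50 nM MPP8 with 50 nM peptide preformed then compounds added for 30 min; AlphaScreen signal from MPP8 chromodomain bound to biotinylated H3K9me3 peptide; top concentration of the series differs between compounds; on the % scale 0 is the no-effect control and ±100 the full control effect; nearly all actives have a fitted effect of over 55% in size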
Summary of the method: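 Chemiluminescent proximity assay: histidine-tag capture via nickel acceptor beads, biotin peptide via streptavidin donor beads. Protein and peptide each at 50 nM, pH 7.4, with 30 min incubations at room temperature for complex formation, compound exposure and bead binding.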

[31] = target: Transient receptor potential cation channel subfamily V member 1 (Homo sapiens) (UniProt Q8NER1); assay: HTS Assay for Compounds that Act as Enhancers of the Vanilloid Receptor 1 (AID 488979); further: 0% is about no effect
Summary of the method: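 TRPV1-expressing cells loaded with Fluo-8 calcium dye; compounds added and calcium influx read kinetically for 3 min (agonist phase), then capsaicin at EC20 added and read 2 min more for enhancement. Fluorescence ex 480/em 520 nm.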

[32] = target: Thyrotropin-releasing hormone receptor (Homo sapiens) (UniProt P34981); assay: qHTS for Small Molecule Agonists and Allosteric Enhancers of Human TRH Receptor: Validation Screen for Agonists (AID 493127;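 active means calcium activation more than 3 SD above the typical response in the agonist read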;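 further: intracellular calcium rise by fluo-8 fluorescence before TRH EC20 addition; 0% is about no effect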); settings: TRH receptor agonist cell assay; at 2 µM; hits give high values
Summary of the method: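 Compounds are added by online pintool to dye-loaded TRHR cells while fluorescence is recorded every second. A rise in calcium signal during the agonist read marks activation; a later 10 nM TRH addition (EC20) serves the separate enhancer mode.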

[33] = target: Galactokinase (Homo sapiens) (UniProt P51570); assay: qHTS Validation Assay for Inhibitors of Human Galactokinase (GALK) (AID 493189); further: 0% is about no effect
Summary of the method: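 Enzyme activity is inferred from ATP consumption: human GALK phosphorylates galactose (100 uM) using 35 uM ATP for 1 h at room temperature, and luciferase-based Kinase-Glo Plus reports unconsumed ATP.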

[34] = Validation screen for small molecules that induce DNA re-replication in SW480 colon adenocarcinoma cells (AID 504364); further: 0% is about no effect
Summary of the method: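 Image-based qHTS: compounds were incubated with SW480 cells for 48 hr, nuclei stained with Hoechst, and per-nucleus fluorescence intensity scanned to flag cells with excess DNA content.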

Chain of Glucocorticoid receptor (Homo sapiens) (P04150 whole entry, looked up, the tested form may be a part): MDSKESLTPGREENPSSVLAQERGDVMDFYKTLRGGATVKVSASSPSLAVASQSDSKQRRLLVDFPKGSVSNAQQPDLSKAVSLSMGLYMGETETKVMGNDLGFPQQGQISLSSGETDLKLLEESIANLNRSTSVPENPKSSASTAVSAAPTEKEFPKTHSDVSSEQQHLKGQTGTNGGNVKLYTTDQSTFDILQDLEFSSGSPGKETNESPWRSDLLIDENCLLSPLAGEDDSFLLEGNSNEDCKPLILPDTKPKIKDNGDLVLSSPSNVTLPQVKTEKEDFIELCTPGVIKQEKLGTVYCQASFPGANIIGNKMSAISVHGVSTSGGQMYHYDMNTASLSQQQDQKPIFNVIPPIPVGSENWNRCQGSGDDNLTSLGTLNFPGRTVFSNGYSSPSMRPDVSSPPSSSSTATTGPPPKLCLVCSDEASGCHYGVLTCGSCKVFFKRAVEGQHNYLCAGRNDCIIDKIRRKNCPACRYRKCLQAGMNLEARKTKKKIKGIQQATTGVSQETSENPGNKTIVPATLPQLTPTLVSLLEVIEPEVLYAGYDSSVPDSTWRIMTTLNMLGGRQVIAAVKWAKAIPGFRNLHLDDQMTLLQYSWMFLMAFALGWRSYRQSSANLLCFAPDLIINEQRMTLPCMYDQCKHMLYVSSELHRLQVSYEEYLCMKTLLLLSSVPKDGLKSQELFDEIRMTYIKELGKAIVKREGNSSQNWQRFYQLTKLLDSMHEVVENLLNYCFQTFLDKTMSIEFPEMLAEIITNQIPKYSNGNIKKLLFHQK
Chain of Pyruvate kinase PKM (Homo sapiens) (P14618 whole entry, looked up): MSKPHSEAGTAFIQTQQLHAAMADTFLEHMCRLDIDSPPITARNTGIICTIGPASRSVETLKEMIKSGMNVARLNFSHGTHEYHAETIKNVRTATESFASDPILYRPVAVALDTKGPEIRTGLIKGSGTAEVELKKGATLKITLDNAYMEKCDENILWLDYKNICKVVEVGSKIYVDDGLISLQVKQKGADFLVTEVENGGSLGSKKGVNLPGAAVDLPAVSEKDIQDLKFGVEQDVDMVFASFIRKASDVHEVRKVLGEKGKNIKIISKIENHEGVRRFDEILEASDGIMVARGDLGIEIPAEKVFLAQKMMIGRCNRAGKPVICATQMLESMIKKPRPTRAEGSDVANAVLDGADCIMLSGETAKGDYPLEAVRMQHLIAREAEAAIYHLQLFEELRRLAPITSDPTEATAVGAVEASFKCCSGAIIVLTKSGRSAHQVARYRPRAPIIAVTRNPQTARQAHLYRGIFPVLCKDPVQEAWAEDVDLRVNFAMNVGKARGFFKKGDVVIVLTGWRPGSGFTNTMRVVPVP
Chain of RecQ-like DNA helicase BLM (Homo sapiens) (P54132 whole entry, looked up): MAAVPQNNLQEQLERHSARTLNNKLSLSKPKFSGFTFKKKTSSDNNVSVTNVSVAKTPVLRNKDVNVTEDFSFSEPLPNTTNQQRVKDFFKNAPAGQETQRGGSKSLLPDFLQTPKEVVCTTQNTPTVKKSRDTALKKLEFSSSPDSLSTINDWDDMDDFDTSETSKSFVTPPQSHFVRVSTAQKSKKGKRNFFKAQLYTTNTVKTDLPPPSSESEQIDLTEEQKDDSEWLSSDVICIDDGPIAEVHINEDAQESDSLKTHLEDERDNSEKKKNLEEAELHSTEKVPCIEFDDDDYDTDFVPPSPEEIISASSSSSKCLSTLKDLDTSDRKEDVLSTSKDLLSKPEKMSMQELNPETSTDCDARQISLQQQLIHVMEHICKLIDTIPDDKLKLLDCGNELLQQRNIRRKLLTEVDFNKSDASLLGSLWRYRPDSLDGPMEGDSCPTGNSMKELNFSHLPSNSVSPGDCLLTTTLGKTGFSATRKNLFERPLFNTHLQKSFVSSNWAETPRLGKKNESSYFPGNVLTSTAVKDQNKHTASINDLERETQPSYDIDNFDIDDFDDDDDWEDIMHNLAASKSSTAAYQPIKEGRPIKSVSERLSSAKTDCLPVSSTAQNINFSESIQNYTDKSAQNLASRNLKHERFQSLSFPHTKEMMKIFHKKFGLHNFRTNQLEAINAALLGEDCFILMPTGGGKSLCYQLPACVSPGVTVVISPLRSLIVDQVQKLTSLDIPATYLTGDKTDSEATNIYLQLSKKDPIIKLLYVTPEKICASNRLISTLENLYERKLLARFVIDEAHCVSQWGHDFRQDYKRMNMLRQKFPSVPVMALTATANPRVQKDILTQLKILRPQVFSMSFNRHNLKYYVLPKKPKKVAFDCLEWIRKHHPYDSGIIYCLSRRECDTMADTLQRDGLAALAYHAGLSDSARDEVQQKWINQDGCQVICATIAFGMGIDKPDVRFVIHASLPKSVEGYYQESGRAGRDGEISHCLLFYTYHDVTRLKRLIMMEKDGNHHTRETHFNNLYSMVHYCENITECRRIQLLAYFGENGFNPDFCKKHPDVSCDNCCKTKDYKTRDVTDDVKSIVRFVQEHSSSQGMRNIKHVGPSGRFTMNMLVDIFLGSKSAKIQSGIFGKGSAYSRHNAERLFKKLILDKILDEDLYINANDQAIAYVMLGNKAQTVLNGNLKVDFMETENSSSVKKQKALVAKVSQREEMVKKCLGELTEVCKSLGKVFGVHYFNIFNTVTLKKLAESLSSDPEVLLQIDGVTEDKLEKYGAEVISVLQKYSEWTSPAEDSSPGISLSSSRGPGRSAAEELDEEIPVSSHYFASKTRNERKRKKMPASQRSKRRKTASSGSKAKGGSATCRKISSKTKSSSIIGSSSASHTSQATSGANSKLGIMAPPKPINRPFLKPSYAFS
Chain of Transient receptor potential cation channel subfamily V member 1 (Homo sapiens) (Q8NER1 whole entry, looked up): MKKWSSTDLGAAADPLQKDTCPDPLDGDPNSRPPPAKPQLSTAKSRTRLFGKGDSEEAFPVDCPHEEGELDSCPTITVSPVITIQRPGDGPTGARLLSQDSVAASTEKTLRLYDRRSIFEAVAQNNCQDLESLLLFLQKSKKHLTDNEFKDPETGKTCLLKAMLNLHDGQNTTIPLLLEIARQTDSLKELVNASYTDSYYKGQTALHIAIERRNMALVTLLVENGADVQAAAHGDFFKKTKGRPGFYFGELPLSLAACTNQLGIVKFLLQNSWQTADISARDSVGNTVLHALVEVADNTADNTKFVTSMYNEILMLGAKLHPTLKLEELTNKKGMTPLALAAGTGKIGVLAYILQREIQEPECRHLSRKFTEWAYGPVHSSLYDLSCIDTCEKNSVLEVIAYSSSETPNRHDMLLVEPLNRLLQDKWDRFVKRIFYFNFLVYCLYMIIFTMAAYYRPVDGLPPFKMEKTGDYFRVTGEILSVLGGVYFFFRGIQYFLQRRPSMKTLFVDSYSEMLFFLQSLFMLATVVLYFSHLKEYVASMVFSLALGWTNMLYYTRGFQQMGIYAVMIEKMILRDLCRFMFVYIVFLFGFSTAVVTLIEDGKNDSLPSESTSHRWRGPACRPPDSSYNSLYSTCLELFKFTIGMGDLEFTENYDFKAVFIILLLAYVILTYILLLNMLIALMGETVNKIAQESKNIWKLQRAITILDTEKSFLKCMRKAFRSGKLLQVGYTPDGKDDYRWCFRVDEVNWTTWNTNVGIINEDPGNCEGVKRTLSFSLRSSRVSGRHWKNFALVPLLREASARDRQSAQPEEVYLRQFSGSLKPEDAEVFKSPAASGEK
Chain of Muscarinic acetylcholine receptor M1 (Rattus norvegicus) (P08482 whole entry, looked up): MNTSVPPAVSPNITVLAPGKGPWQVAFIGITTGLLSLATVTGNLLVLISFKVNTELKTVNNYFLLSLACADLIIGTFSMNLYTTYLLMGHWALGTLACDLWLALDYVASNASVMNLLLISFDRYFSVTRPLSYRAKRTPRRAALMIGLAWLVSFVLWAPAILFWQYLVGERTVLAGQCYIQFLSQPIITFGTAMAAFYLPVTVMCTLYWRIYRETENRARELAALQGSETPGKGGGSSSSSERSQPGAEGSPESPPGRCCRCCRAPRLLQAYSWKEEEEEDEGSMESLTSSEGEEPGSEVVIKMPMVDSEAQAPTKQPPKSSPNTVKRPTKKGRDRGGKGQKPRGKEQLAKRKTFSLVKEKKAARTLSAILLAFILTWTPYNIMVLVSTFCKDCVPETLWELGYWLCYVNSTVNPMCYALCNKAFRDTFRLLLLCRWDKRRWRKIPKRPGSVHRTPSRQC
Chain of Guanine nucleotide-binding protein G(i) subunit alpha-1 (Homo sapiens) (P63096 whole entry, looked up): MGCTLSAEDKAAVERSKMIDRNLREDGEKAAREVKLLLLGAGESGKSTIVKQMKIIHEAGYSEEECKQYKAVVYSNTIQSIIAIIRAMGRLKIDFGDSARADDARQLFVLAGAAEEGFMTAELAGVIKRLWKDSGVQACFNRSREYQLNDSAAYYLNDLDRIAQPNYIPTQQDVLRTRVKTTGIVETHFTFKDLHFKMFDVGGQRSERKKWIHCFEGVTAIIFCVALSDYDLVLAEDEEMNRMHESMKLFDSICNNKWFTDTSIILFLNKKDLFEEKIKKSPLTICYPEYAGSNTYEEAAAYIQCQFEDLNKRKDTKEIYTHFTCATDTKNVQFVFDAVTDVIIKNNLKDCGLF
Chain of Galactokinase (Homo sapiens) (P51570 whole entry, looked up): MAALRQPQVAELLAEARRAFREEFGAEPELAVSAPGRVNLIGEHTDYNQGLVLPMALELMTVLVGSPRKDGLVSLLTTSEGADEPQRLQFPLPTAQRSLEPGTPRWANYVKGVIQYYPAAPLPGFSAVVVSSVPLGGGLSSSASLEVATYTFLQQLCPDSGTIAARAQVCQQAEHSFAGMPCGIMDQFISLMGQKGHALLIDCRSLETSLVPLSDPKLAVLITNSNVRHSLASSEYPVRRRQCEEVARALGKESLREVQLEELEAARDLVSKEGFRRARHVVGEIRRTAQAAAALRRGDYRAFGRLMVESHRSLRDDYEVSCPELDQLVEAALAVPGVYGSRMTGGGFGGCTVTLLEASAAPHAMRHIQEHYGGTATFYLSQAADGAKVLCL
Chain of Ferritin light chain (Equus caballus) (P02791 2-175 limits assumed): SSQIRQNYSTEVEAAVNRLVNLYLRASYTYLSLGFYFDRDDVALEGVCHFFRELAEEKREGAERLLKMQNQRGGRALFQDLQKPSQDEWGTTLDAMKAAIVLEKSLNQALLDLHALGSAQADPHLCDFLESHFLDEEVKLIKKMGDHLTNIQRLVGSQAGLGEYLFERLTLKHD

O=S(=O)(O)C1CCNCC1
inactive: activity change, negative = inhibition [1] 5.14% [at 38 µM] | Potency [2] | Potency [3] > 46 µM | Potency [4] > 46 µM | Potency [5] | Potency [6] | Potency [7] | activation [8] 1.41% | outcome [9] | Potency [10] | outcome [11] | outcome [12] | outcome [13] | outcome [14] | Potency [15] | outcome [16] | Potency [17] | Potency [18] | Potency [19] | Potency [20] | Potency [21] | Potency [22] | Potency [23] | outcome [24] | outcome [25] | outcome [26] | Potency [27] | Potency [28] | Potency [29] | Potency [30] | outcome [31] | activation [32] 0.125% | outcome [33] | Potency [34]
